Our source for the AC50 values is PubChem BioAssay AID2284117 (EPA ToxCast).

The source made the active and inactive calls. Rule for the calls: active = hit-call score of the fitted dose curve at least 0.9, where 1 is the maximum; inactive = score below 0.9.

human PDE4A1A Phosphodiesterase, PDE4A (gene 5141), sequence (P27815 whole entry, looked up): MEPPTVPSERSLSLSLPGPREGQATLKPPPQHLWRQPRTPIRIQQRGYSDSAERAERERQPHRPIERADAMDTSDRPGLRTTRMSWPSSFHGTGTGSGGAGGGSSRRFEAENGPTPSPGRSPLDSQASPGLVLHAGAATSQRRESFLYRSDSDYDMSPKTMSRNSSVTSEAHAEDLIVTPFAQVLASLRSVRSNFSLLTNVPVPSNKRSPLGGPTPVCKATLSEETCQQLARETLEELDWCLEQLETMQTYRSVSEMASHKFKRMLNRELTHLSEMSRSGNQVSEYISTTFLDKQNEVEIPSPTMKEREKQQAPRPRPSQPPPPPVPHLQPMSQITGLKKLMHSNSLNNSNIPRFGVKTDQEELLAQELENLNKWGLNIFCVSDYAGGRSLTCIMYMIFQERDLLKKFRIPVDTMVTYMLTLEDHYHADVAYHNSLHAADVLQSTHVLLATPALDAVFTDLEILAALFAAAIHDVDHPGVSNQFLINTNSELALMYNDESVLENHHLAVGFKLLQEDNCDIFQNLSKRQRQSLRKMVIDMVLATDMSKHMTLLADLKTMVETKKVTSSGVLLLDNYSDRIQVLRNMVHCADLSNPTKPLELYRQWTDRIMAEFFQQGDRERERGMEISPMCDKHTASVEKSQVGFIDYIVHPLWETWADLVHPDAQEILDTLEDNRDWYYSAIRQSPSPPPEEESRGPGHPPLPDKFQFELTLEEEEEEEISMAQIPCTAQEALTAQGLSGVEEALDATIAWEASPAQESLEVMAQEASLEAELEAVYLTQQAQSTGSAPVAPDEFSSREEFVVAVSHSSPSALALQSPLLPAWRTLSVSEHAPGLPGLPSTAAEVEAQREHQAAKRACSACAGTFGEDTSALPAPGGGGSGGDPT

The target of the assay is human PDE4A1A Phosphodiesterase, PDE4A (gene 5141) (UniProt P27815). The assay is described as follows: ERF_FR_ENZ_hPDE4A: Eurofins (ERF) Enzymatic LeadHunter Assay for human PDE4A1A Phosphodiesterase. As for the experimental part:
ERF_FR_ENZ_hPDE4A is a biochemical, single-readout assay that uses extracted gene-proteins in a cell-free assay. Measurements were taken 0.33 hour after chemical dosing in a 96-well plate. See PDE4A1A Human Phosphodiesterase Enzymatic Assay, Cerep.ERF_FR_ENZ_hPDE4A is an assay component calculated from the ERF_FR_ENZ_hPDE4A assay. It is designed to measure enzyme activity using a type of enzyme reporter as detected by scintillation counting with radiometry technology.Data from the assay component ERF_FR_ENZ_hPDE4A was analyzed at the assay endpoint, ERF_FR_ENZ_hPDE4A, in the positive analysis fitting direction relative to DMSO as the negative control and baseline of activity. Using a type of enzyme reporter, loss-of-signal activity can be used to understand changes in enzymatic activity as they relate to gene PDE4A. To generalize the intended target to other relatable targets, this assay endpoint is annotated to the phosphodiesterase intended target family, where the subfamily is cyclic nucleotide signaling.
Human cells are incubated for 10 minutes at room temprature with [3H]cAMP + cAMP (0.5uM) as sunstrate and Nitrendipine as control inhibitor. Test Sample Requirements: Minimum for 1) Screen: 60 ul of 10 mM stock -OR- 1 mg (pre-weighed) for 10 uM final testing. 2) Dose Response: 90 ul of 10 mM stock -OR- 1 mg (pre-weighed) for a top concentration at 10 uM.
For `COc1cc(CCC(=O)CC(=O)CCc2ccc(O)c(OC)c2)ccc1O`, the AC50 (usually the concentration giving half of the maximal activity seen) was 2660 nM (active).
